Hits are enriched below; roughly 7.3% of the tested compounds scored in any of these assays.
AmpC detergent: blocks E. coli AmpC beta-lactamase in detergent assay | P00811 | AmpC hydrolysis of nitrocefin, absorbance 480 nm, 0.01% Triton | Potency, µM (top dose mostly 114 µM), for inactives: at the highest dose activity change, negative = inhibition, hits mostly inhibitors | 370,000 compounds, 0.041% hits;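 further: potency means the concentration at half of the fitted maximal effect; 0% = no-compound wells and -100% = no-enzyme wells; nearly all actives have a fitted effect of over 25% in size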
Target sequence (P00811 whole entry, looked up): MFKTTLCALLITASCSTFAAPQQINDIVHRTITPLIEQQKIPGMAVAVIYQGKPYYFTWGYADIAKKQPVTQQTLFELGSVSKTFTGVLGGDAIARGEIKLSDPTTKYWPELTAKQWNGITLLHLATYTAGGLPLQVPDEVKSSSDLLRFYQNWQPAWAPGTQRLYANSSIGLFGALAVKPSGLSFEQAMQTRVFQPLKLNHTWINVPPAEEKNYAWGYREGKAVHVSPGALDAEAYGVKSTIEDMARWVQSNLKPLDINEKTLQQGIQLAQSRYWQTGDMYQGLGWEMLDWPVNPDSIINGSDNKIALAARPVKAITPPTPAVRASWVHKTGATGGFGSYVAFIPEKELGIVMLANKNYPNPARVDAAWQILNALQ
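20 mM phosphate pH 7.0 + 0.01% (detergent screen) or 0.0001% Triton X-100; 5.3 nM AmpC reagent; cpd preinc 15 min RT; nitrocefin (800 uM stock) to start; A480 q20 s × 4 min; Activity was normalised to no-enzyme and no-compound control wells.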
FMDV inh: antivirals against foot and mouth disease virus | 410,000 compounds, 1.2% hits | FMDV antiviral cell-based qHTS | Potency, µM (top dose mostly 57.9 µM), for inactives: at the top dose activity change, negative = inhibition, usual class: inhibitors | AID 1159524; calls by dose curve; tested in HEK293T cells; further: read-out not given here; potency means the concentration at half of the fitted maximal effect; nearly all actives have a fitted effect of over 45% in size
HCV inhibitor: HCV inhibition; Huh7.5.1 HCVcc-Cre infection, luciferase reporter, 44 h; Potency, µM (highest dose often 41.8 µM), for the others: at the highest dose activity change, negative = inhibition, most hits filed as inhibitors; 340,000 compounds, 3.4% hits; AID 651820; further: potency means the concentration at half of the fitted maximal effect
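Seed cells (1,000/well) for 4 h; treat with compound and infect with HCVcc-Cre, moi about 0.5. Incubate 44 h, then detect luciferase activity.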
HCMV antiviral: blocks human cytomegalovirus replication; HFF cells, HCMV-luciferase reporter, 72 h; active compounds read low; activity change, negative = inhibition, % at 57.5 µM; 410,000 compounds, 4.5% hits; in the data active means activity change below about -60%; inconclusive means no clear call, values can overlap the other calls; inactive means above about -39%
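Steps: HFFs plated, 16 h 37C; compounds added; HCMV-luciferase added to MOI 1 PFU/cell; 72 h 37C; OneGlo reagent, 5 min room temperature; luminescence read, normalized to controls.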
AmpC no deterg: inhibitors of E. coli AmpC beta-lactamase without detergent | P00811 | AmpC nitrocefin hydrolysis, absorbance 480 nm, 0.0001% Triton | Potency, µM (highest dose often 57.1 µM), for inactives: at the top dose activity change, negative = inhibition, hits mostly inhibitors | 330,000 compounds, 0.52% hits | AID 485341;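 further: potency means the concentration at half of the fitted maximal effect; plate controls were no compound for no effect and no enzyme for full effect; nearly all actives have a fitted effect of over 20% in size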
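20 mM phosphate pH 7.0 + 0.01% (detergent screen) or 0.0001% Triton X-100; 5.3 nM AmpC reagent; cpd preinc 15 min RT; nitrocefin (800 uM stock) to start; A480 q20 s × 4 min; Activity was normalised to no-enzyme and no-compound control wells.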
* hit, by the source's call; [ ] = another dose, or the depositor's remark. Unless noted, the call rests on the fitted dose curve; in most records, active means well fitted curve in the direction sought with a large enough effect; inconclusive means small, poorly fitted or top-dose-only effect, or another doubt; inactive means no such curve, though single readings can be large; an effect the other way counts as inactive or inconclusive. Unless noted, on the % scale 0 is the no-effect control and ±100 the full control effect.

Results for O=C(CSc1ncnc2c1nnn2-c1ccc(F)cc1)NCC1CCCO1 (stereo unspecified) ?
AmpC detergent: -0.2%; FMDV inh: 15.8µM*; HCV inhibitor: -3.1%; HCMV antiviral: -12.7; AmpC no deterg: -2.7%

What do the screens show for `Cc1ccc(S(=O)(=O)N2CCN(CC(=O)N/N=C\c3ccc(Cl)c([N+](=O)[O-])c3)CC2)cc1`?
AmpC detergent: -10.9%; FMDV inh: -11.2%; HCV inhibitor: 4.47µM*; HCMV antiviral: inconclusive; AmpC no deterg: 69.4%

Results for CN(c1ccccc1)S(=O)(=O)c1cccc(NC(=O)c2ccc3ncsc3c2)c1 ?
AmpC detergent: -3.9%; FMDV inh: 35.5µM*; HCV inhibitor: 11.2µM*; HCMV antiviral: 0.0; AmpC no deterg: -48.9%

What do the screens show for `CN1/C(=C\C(=O)CSc2cccc[n+]2[O-])C(C)(C)c2ccccc21`?
AmpC detergent: 4.2%; FMDV inh: 0.0%; HCV inhibitor: inconclusive; HCMV antiviral: -16.1; AmpC no deterg: 1.2%

Results for CC(C)CCNC(=O)CCn1c(=O)c2cccn2c2cccnc21 ?
AmpC detergent: -0.5%; FMDV inh: -0.5%; HCMV antiviral: -60.2*

How did CCCCn1c(N)c(N(CC(C)C)C(=O)c2ccc3c(c2)NC(=O)C(C)S3)c(=O)[nH]c1=O (stereo unspecified) do in these assays?
AmpC detergent: -5.0%; FMDV inh: -4.6%; HCV inhibitor: 3.0%; HCMV antiviral: -24.4; AmpC no deterg: -25.6%

How did O=C1/C(=C/c2cccc(Br)c2)SC(=S)N1CCC(=O)N(CCO)c1ccccc1 do in these assays?
AmpC detergent: -7.5%; FMDV inh: -3.2%; HCV inhibitor: -16.8%; HCMV antiviral: -103.8*; AmpC no deterg: 56.0%

What do the screens show for `Nc1nc(SCc2ccc(Br)cc2)c2ncn(C3OC(CO)C(O)C3O)c2n1` (stereo unspecified)?
FMDV inh: 18.5%; HCV inhibitor: -13.0%; HCMV antiviral: -61.1*

Results for O=[N+]([O-])c1cc([N+](=O)[O-])c2cc3ccccc3nc2c1 ?
AmpC detergent: -1.1%; FMDV inh: 28.2µM*; HCV inhibitor: inconclusive; HCMV antiviral: 40.6; AmpC no deterg: -26.5%

Results for OCC1OC(n2cnc3c(/C=C(\O)c4ccccc4)ncnc32)C(O)C1O (stereo unspecified) ?
FMDV inh: 29.5%; HCV inhibitor: inconclusive; HCMV antiviral: 14.0

Results for COCCCNCCC(CCC(C)C)c1ccc2c(c1)OCO2 (stereo unspecified) ?
AmpC detergent: -4.0%; FMDV inh: 18.6%; HCV inhibitor: 14.1µM*; HCMV antiviral: 11.0; AmpC no deterg: 20.7%

How did COc1ccc(C(=O)c2c(C(F)(F)F)oc3c2C(=O)c2ccccc2C3=O)cc1OC do in these assays?
AmpC detergent: 0.5%; FMDV inh: 10µM*; HCV inhibitor: inconclusive; HCMV antiviral: -103.2*; AmpC no deterg: 33.3%

Results for CN(C)CCCN(C(=O)c1ccc(S(=O)(=O)N2CCCCCC2)cc1)c1nc2cc3c(cc2s1)OCO3 ?
FMDV inh: -15.1%; HCMV antiviral: 8.5

What do the screens show for `COC(=O)C(NC(=O)c1ccco1)(Nc1cc(C)ccn1)C(F)(F)F` (stereo unspecified)?
AmpC detergent: inconclusive; FMDV inh: -24.5%; HCV inhibitor: 7.1%; HCMV antiviral: -6.9; AmpC no deterg: -15.1%

Results for Cc1sc2ncnc(N/N=C/c3ccc(O)cc3)c2c1C ?
AmpC detergent: -4.3%; FMDV inh: 5.2%; HCV inhibitor: 11.2µM*; HCMV antiviral: -26.1; AmpC no deterg: -14.0%

What do the screens show for `CC1(C(=O)NS(=O)(=O)c2cccc(C#N)c2)CCN1C(=O)CC1CC1` (stereo unspecified)?
FMDV inh: -15.9%; HCMV antiviral: -0.7

How did CN1CCN(c2nc(-c3cccs3)cc(C(F)(F)F)n2)CC1 do in these assays?
AmpC detergent: 1.3%; FMDV inh: -24.6%; HCV inhibitor: 2.82µM*; HCMV antiviral: -33.2; AmpC no deterg: 41.6%

How did Fc1c(F)c(F)c(/C=N/NC(=S)Nc2cccnc2)c(F)c1F do in these assays?
AmpC detergent: inconclusive; FMDV inh: inconclusive; HCV inhibitor: inconclusive; HCMV antiviral: -81.4*; AmpC no deterg: -27.7%

How did O=C(NCc1ccccc1)C1=C[C@H](C2CCCCC2)C[C@H](OCc2ccc(CO)cc2)O1 do in these assays?
AmpC detergent: -3.2%; FMDV inh: -3.9%; HCV inhibitor: 13.9%; HCMV antiviral: -83.6*; AmpC no deterg: -3.8%
